Where “and” joins values, the source holds several entries; their conditions need not be identical. Equal values may be shown once. Inconclusive results are not listed. Calls of active or inactive are those of the source. Unless noted, the call rests on the fitted dose curve; in most records, active means well fitted curve in the direction sought with a large enough effect; inconclusive means small, poorly fitted or top-dose-only effect, or another doubt; inactive means no such curve, though single readings can be large; an effect the other way counts as inactive or inconclusive. Bounds are passed on as bounds.

A short description of assay [1]: Stat Signaling Pathway (AID 446; active means well fitted curve in either direction with a large enough effect, not every such curve was filed as active;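 further: ME-180 cervical cancer cells given 40 pM IL-6 alongside compound; SIE-controlled beta-lactamase reporter measured as 460/530 nm FRET emission ratio; on the % scale 0 is the no-effect control and ±100 the full control effect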). As to conditions: ME-180 SIE beta-lactamase reporter, IL-6 stimulated, 5 h. In short, it runs like this: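 Normalization used AC90 stimulation (300 pM IL-6) and AC90 inhibition (125 nM pan-JAK inhibitor at 40 pM IL-6). The underlying signal is SIE-driven beta-lactamase in ME-180 cells after 5 h IL-6 exposure with compound.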
The target in assay [2] is Glucocorticoid receptor (Homo sapiens) (UniProt P04150). In words: GR-GFP Redistribution (AID 450;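 active means compounds whose dose series gives a full or clear partial fitted curve of increased nuclear translocation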; further: potency means the concentration at half of the fitted maximal effect). As to conditions: U2OS GR-GFP nuclear translocation, laser cytometry, 2 h.
Assay [3] shares this target. In words: GR-EFC Redistribution (AID 451; calls by dose curve; further: potency means the concentration at half of the fitted maximal effect). As to conditions: CHO-K1 GR-EFC translocation, beta-gal luminescence, 2 h. In short, it runs like this: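 CHO-K1 cells stably expressing nuclear-localized β-gal enzyme acceptor and GR fused C-terminally to the enzyme donor fragment; ligand-driven nuclear translocation restores β-gal by complementation. Compounds titrated up to 46 uM final, 2 h at 37 °C; luminescence read.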

Assay [4] addresses Mitogen-activated protein kinase 10 (Mus musculus) (UniProt Q61831). Nature of the assay: JNK3 AlphaScreen Assay (AID 530; active means well fitted curve in either direction with a large enough effect, not every such curve was filed as active;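 further: kinase came from lysate of stimulated human HepG2 cells; signal reports phosphorylation of biotinylated GST-cJun 1-79 at Ser73 with 10 µM ATP; on the % scale 0 is the no-effect control and ±100 the full control effect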). The procedure, abridged:
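Phosphorylation of biotinylated GST-cJun(1-79) at Ser73 is measured by AlphaScreen proximity luminescence. Enzyme is JNK3 in HepG2 lysates activated with interleukin-1beta and tumor necrosis factor alpha; ATP is 10 uM final.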

In assay [5] the target is 3',5'-cyclic-AMP phosphodiesterase 4B (Homo sapiens) (UniProt Q07343). Nature of the assay: qHTS Assay for Inhibitors of PDE-IV (AID 607; active means well fitted activation curve with a large enough effect in the main read-out, with a control signal flat, not every such curve was filed as active; further: % of control where 0% means no effect). The procedure, abridged: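 HEK293 ACTOne cells with CNG channel (1000/well), endogenous PDE4; membrane potential dye, compounds up to 22.9 uM final. Fluorescence Ex 535/Em 590; RO 20-1724 (100 uM final) as reference.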
In assay [6] the target is Guanine nucleotide-binding protein G(i) subunit alpha-1 (Homo sapiens) (UniProt P63096). In words: qHTS Assay for Inhibitors of RGS12 GoLoco Motif Activity (Green Fluorophore) (AID 879).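 Further: 0% = labeled peptide with Gαi1 and full inhibition = labeled peptide alone without protein; negative values mean loss of peptide binding seen as reduced polarization.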 In short, it runs like this:
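A drop in FITC polarization marked displacement of the FITC-tagged RGS12 GoLoco peptide (10 nM) from Gαi1 (50 nM). Compounds were incubated 10 min at room temperature in Tris pH 7.5 buffer containing 150 mM NaCl, 0.1 mM GDP and 0.05% NP40; unlabeled peptide titration served as control.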

The target in assay [7] is Cytochrome P450 3A4 (Homo sapiens) (UniProt P08684). Nature of the assay: qHTS Assay for Inhibitors and Substrates of Cytochrome P450 3A4 (AID 884). Further: on the % scale 0 is the no-effect control and ±100 the full control effect; nearly all actives have a fitted effect of over 50% in size. The procedure, abridged:
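Luminescent readout of luciferin produced by CYP3A4 (20 nM) dealkylation of Luciferin-PPXE, 25 uM (its KM). NADPH-driven reaction ran 60 min at RT after 10 min compound preincubation; data scaled to 57 uM ketoconazole as 100% inhibition.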

Assay [8] is described as follows: qHTS Assay for Identification of Small Molecule Agonists for Thrombopoietin (TPO) Signaling Pathway (AID 917). Further: on the % scale 0 is the no-effect control and ±100 the full control effect. The procedure, abridged: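 Human TPO receptor–transfected Ba/F3 cells (murine, IL-3-dependent) in IL-3-deficient medium; compounds plus TPO at EC50, 26 pM final; 24 hrs, 37 C; GpIIb-luciferase luminescence after 10 min RT detection.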
For assay [9], the target named is Alpha-galactosidase A (Homo sapiens) (UniProt P06280). In words: Counterscreen for Glucocerebrosidase Inhibitors: qHTS Assay for Human alpha-Galactosidase at pH 4.5 (AID 992). Further: 0% is about no effect. The procedure, abridged:
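Steps: enzyme (2 nM final), then compound across 0.7 nM to 77 uM, then 80 uM fluorogenic galactopyranoside substrate; incubate 20 min at room temperature; quench at pH 10; measure fluorescence at 365/440 nm.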

Assay [10] concerns the target alpha-glucosidase (Oryza sativa, rice) (UniProt Q653V4). Nature of the assay: Counterscreen for Glucocerebrosidase Inhibitors: qHTS Assay for Rice alpha-Glucosidase at pH 5.0 (AID 997).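 Further: 0% = full activity with enzyme and -100% = basal without enzyme.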 The procedure, abridged:
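Endpoint fluorogenic assay at pH 5.0: compounds (0.7 nM to 77 uM) titrated against 4 nM rice enzyme and 400 uM 4-MU-alpha-glucoside for 20 min at room temperature; NaOH/glycine stop, read ex 365/em 440 nm, Hill-fitted AC50.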

The nature of assay [11]: qHTS Assay for Lipid Storage Modulators (AID 1519; calls by dose curve). As to conditions: Drosophila S3 cells, BODIPY lipid droplet/cell ratio, laser cytometry, cells loaded with oleic acid. The procedure, abridged:
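Cells seeded at 5,000 per well were treated with compounds over a concentration series and loaded with oleic acid (400 uM, as added). Lipid droplet fluorescence (488 nm excitation, 500-530 nm channel) was read by laser-scanning cytometry and normalized to 20 uM Triacsin C.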

The target of assay [12] is Ubiquitin carboxyl-terminal hydrolase 1 (Homo sapiens) (UniProt O94782). Nature of the assay: Inhibitors of USP1/UAF1: Pilot qHTS (AID 504865).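 Further: rhodamine fluorescence freed from ubiquitin-rhodamine substrate followed over time; top concentration of the series differs between compounds; on the % scale 0 is the no-effect control and ±100 the full control effect; nearly all actives have a fitted effect of over 35% in size.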 In short, it runs like this:
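Enzyme-free wells gave the negative control, while test wells held 1nM USP1/UAF1 preincubated with compound for 15 min at room temperature. Ub-Rho at 150nM final started the reaction, and fluorescence at 480/540 nm was recorded kinetically.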

The target of assay [13] is DNA dC->dU-editing enzyme APOBEC-3G (Homo sapiens) (UniProt Q9HC16). Nature of the assay: qHTS for inhibitors of Vif-A3G interactions: Validation (AID 588379). Further: 0% is about no effect. The procedure, abridged:
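Yellow fluorescence (Ex 488, Em 500-530) of Vif-coexpressing HeLa A3G-eYFP cells, scanned by Acumen cytometer, reports blocked A3G degradation. Cells plated at 700/well overnight at 37 deg C before compound addition, then a further overnight compound incubation at 37 deg C.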

The subject of assay [14] is Zika virus NS2B-NS3 protease. Nature of the assay: Primary screen GU AMC qHTS for Zika virus inhibitors (AID 1347154).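 Further: 0% = no-inhibitor control and -100% = no-enzyme control; nearly all actives have a fitted effect of over 70% in size.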 The procedure, abridged:
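Unlinked Zika NS2B hydrophilic domain/NS3 protease domain noncovalent complex (25 nM final) in 10 mM Tris-HCl pH 8.0, 0.01% Tween 20, with AMC peptide substrate. Fluorescence (ex 340, em 450 nm) change over 15 min, room temperature; percent inhibition fitted to 4-parameter Hill equation.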

Assay [15] in a line: AP1 Signaling Pathway (AID 357; active means well fitted curve in either direction with a large enough effect, not every such curve was filed as active;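 further: ME-180 reporter cells stimulated with EGF at its EC50 level; on the % scale 0 is the no-effect control and ±100 the full control effect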). As to conditions: ME-180 (cervical carcinoma) AP-1-bla reporter, EGF-induced, beta-lactamase ratio, 5 h; at 38 µM (top of the series). The procedure, abridged: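 A ratiometric CCF4 readout (405 nm excitation; 460 and 530 nm emission) quantified AP-1-driven beta-lactamase in ME-180 cells after 5 h with compound and EC50 EGF; AC50 values were derived for activators and inhibitors.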

Assay [16] can be described thus: NFAT Signaling Pathway (AID 444; active means well fitted curve in either direction with a large enough effect, not every such curve was filed as active). As to conditions: Jurkat NFAT-bla M1, carbachol, beta-lactamase ratio, 5 h; at 38 µM (top of the series). In short, it runs like this: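 Jurkat cells carrying an NFAT-driven β-lactamase reporter and co-transfected muscarinic M1 receptor were treated with compound plus carbachol (1 uM final, an EC50 level) for 5 h at 37 °C. CCF4 loading followed for 1 h at RT; 460/530 nm ratio gave %activity.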

Assay [17] addresses Cytochrome P450 2C9 (Homo sapiens) (UniProt P11712). Nature of the assay: qHTS Assay for Inhibitors and Substrates of Cytochrome P450 2C9 (AID 883). Further: nearly all actives have a fitted effect of over 60% in size. Further: potency means the concentration at half of the fitted maximal effect. The procedure, abridged: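 CYP2C9 deoxyluciferin hydroxylation, 37C, 60 min with NADPH regeneration; 10nM enzyme, 100uM Luciferin-H (KM). Glo detection reagent stopped reaction; luminescence normalized to sulphaphenazole (57uM) full inhibition.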

Assay [18] concerns the target Muscarinic acetylcholine receptor M1 (Rattus norvegicus) (UniProt P08482). Nature of the assay: qHTS Assay for Antagonists of Acetylcholine Muscarinic M1 Receptor: Kinetic Measurement of Intracellular Calcium Response (AID 943).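 Further: Fluo-4 calcium signal as peak divided by basal fluorescence over 4 min; nearly all actives have a fitted effect of over 75% in size.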 In short, it runs like this: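 Antagonism measured as reduction of carbachol-evoked (EC80, 100 nM final) calcium flux in rat M1-CHO cells after 10 min compound exposure. Fluo-4 signal read kinetically; ratio of maximal to basal fluorescence.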

For assay [19] the target is unchanged. Nature of the assay: qHTS Assay for Antagonists of Acetylcholine Muscarinic M1 Receptor: Measurement of IP-One Response (AID 944). Further: nearly all actives have a fitted effect of over 75% in size. The procedure, abridged:
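IP1 accumulation measured via TR-FRET between d2-IP1 and Eu-cryptate anti-IP1 antibody after carbachol (200 nM, EC80) stimulation for 30 min; rat M1-transfected CHO cells received compound 10 min before agonist.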

Assay [20] concerns the target Pyruvate kinase (Leishmania mexicana) (UniProt Q27686). In words: qHTS Validation Assay for Inhibitors of Leishmania Mexicana Pyruvate Kinase (AID 945).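 Further: 0% = DMSO only neutral control wells.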 In short, it runs like this: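 Purified LmPYK (E451W mutant, 0.2 nM) was incubated 1 h at room temperature with 0.5 mM PEP and 0.1 mM ADP in 50 mM imidazole pH 7.2, 50 mM KCl, 7 mM MgCl2; ATP formed was read by PKLight luminescence, normalized to DMSO wells.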

The target of assay [21] is Cytochrome P450 1A2 (Homo sapiens) (UniProt P05177). In words: p450-cyp1a2 (AID 410; calls by dose curve; further: potency means the concentration at half of the fitted maximal effect). The procedure, abridged: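 Luminescent demethylation readout: Luciferin-ME (100uM, equal to Km) turned over by 20nM CYP1A2 for 60 min at room temperature after NADPH regeneration addition, following 10 min compound preincubation. Normalization used 57 uM furafylline as full inhibition.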

Setting [22] is: measured here: cell count channel max response.
Where [23] appears, read: measured here: lipid channel max response.

Sequence of DNA dC->dU-editing enzyme APOBEC-3G (Homo sapiens) (Q9HC16 whole entry, looked up): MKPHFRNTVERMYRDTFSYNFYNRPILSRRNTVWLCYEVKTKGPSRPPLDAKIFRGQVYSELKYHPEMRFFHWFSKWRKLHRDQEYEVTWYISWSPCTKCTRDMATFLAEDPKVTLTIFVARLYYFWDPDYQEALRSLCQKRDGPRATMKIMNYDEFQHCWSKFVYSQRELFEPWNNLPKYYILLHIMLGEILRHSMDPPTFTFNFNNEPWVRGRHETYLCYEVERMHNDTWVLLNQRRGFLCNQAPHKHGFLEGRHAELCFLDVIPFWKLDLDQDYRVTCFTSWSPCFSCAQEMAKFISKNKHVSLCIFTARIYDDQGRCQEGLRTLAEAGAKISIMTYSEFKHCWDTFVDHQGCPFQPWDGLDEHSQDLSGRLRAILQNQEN
Sequence of Glucocorticoid receptor (Homo sapiens) (P04150 whole entry, looked up, the tested form may be a part): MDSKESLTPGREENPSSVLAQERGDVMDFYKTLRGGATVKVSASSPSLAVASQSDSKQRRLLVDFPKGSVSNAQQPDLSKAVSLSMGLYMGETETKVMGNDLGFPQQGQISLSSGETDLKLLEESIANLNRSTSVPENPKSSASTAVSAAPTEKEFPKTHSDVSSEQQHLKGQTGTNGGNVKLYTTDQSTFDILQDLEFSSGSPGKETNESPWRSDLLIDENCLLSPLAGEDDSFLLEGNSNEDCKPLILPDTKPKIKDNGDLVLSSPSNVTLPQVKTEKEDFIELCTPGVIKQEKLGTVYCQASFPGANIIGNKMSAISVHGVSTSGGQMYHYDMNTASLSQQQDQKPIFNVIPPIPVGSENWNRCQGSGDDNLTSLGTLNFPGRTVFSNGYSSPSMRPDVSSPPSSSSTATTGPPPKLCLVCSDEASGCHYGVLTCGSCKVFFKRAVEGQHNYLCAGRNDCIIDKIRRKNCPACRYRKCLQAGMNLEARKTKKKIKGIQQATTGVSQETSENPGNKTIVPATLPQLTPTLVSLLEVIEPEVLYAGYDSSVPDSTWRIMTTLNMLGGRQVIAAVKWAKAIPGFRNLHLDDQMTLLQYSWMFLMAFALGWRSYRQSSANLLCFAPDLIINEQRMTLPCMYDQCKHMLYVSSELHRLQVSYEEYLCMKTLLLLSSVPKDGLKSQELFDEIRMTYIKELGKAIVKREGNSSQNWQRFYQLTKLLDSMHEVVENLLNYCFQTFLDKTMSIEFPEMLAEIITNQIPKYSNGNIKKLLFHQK
Sequence of 3',5'-cyclic-AMP phosphodiesterase 4B (Homo sapiens) (Q07343 whole entry, looked up): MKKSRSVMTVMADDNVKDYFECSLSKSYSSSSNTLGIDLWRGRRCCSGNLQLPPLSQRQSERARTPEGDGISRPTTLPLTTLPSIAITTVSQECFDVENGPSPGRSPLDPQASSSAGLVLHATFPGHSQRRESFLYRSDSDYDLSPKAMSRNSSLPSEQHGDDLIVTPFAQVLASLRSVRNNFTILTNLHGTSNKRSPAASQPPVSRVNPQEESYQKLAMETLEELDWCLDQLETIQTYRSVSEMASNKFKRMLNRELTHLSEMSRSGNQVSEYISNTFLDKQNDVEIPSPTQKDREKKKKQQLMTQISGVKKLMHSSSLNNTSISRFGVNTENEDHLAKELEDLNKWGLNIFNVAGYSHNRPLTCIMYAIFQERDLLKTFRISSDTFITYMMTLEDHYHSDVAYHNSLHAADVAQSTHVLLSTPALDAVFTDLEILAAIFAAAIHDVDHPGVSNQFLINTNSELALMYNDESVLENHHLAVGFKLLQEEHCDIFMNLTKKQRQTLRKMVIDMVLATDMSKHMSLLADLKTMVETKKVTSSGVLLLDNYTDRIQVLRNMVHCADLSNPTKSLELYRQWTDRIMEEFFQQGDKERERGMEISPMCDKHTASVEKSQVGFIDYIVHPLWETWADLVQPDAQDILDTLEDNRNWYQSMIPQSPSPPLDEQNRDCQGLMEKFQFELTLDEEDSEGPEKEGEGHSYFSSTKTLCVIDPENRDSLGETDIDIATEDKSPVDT
Sequence of Ubiquitin carboxyl-terminal hydrolase 1 (Homo sapiens) (O94782 whole entry, looked up): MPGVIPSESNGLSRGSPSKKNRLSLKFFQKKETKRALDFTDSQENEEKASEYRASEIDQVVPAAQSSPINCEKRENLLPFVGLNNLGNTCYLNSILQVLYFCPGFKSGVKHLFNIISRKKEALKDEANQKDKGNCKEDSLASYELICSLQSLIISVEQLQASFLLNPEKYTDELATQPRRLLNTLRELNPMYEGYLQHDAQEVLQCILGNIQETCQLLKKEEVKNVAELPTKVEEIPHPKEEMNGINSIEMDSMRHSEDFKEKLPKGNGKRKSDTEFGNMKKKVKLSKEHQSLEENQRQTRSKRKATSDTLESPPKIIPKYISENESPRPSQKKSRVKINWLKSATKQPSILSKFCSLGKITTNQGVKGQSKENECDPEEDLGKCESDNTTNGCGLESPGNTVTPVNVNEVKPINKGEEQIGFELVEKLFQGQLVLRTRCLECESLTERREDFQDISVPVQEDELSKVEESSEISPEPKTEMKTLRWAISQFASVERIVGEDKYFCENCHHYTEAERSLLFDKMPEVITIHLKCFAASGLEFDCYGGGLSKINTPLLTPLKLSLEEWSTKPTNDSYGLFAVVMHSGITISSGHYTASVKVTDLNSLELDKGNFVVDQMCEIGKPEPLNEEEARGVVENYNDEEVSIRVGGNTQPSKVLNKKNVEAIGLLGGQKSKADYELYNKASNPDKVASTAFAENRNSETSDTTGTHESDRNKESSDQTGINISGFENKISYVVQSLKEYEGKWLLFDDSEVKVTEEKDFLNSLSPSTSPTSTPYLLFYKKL
Sequence of Cytochrome P450 3A4 (Homo sapiens) (P08684 whole entry, looked up): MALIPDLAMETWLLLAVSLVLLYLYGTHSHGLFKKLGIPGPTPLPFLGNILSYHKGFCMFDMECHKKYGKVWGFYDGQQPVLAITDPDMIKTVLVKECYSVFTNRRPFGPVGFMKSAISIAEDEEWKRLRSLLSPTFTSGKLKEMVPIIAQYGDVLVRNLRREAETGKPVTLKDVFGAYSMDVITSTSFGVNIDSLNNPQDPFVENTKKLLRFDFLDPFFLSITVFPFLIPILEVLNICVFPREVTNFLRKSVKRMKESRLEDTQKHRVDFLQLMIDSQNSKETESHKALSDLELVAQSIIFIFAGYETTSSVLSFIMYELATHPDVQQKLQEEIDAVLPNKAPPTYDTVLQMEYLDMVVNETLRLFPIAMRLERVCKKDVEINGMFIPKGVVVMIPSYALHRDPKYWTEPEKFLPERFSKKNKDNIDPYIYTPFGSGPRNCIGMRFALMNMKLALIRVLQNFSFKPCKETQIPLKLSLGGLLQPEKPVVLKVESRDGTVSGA
Sequence of Cytochrome P450 2C9 (Homo sapiens) (P11712 whole entry, looked up): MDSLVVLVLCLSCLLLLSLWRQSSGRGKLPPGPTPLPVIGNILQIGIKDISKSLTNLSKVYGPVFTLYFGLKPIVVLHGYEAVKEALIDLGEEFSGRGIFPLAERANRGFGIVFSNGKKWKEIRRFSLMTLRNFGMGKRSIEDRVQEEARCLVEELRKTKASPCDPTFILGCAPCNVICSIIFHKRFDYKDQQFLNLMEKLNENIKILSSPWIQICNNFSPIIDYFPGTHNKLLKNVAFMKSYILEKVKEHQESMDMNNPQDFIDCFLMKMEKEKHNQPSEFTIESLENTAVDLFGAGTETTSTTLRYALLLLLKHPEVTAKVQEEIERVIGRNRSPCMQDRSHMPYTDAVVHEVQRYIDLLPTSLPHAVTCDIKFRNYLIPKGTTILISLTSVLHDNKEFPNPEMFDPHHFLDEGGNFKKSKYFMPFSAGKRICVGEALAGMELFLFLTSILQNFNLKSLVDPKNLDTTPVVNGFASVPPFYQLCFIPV
Sequence of Alpha-galactosidase A (Homo sapiens) (P06280 whole entry, looked up): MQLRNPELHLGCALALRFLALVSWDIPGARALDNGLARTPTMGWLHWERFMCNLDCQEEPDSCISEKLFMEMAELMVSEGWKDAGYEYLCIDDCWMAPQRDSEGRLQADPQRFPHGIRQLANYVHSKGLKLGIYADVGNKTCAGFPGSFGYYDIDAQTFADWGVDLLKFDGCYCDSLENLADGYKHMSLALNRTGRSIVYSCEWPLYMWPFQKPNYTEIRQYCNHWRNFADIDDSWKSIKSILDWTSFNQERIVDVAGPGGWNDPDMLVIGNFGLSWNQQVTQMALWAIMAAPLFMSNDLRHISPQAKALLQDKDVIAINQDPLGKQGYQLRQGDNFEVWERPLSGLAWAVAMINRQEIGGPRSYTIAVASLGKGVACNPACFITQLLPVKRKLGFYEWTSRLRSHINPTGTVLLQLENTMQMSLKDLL
Sequence of Guanine nucleotide-binding protein G(i) subunit alpha-1 (Homo sapiens) (P63096 whole entry, looked up): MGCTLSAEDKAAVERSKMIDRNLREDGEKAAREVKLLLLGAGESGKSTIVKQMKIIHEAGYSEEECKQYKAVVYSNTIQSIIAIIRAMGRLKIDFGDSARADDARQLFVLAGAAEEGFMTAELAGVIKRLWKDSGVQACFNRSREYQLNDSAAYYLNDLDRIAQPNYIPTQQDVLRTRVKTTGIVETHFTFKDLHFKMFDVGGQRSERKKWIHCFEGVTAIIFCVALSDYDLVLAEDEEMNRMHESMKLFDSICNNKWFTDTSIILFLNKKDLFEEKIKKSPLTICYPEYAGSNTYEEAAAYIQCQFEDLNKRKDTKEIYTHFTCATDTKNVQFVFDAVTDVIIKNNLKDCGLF
Sequence of Muscarinic acetylcholine receptor M1 (Rattus norvegicus) (P08482 whole entry, looked up): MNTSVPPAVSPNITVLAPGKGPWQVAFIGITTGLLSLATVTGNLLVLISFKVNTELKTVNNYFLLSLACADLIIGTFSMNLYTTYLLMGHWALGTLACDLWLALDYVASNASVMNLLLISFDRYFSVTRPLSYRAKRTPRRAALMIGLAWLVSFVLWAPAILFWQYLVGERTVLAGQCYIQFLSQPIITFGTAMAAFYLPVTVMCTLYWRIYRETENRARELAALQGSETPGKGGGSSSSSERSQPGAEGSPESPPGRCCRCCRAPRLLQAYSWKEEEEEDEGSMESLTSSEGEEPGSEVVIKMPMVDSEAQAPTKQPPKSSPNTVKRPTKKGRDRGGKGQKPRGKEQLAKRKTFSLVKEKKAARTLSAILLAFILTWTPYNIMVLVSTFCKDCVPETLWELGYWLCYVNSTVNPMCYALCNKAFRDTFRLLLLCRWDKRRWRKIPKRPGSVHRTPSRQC

As to `CN1CCN2c3ccccc3Cc3ccccc3[C@@H]2C1`, the values for the activity, negative = inhibition in [1] (at 17.2 µM (top of the series)) and in assay [1] (at 38 µM (top of the series)) were 2.47% (inactive) and -1.53% (inactive), respectively. Moreover, the Potency in [2] was > 46 µM (inactive) and > 20.6 µM (inactive); in assay [3], > 46 µM (inactive) and > 20.6 µM (inactive). The Potency entry in [4], in [5], in assay [7], in assay [8], in assay [12] and in [13] was “inactive” in each case. Besides, the Potency result in [14] was “inactive”. Moreover, the call in assay [6], in assay [9] and in assay [10] was inactive. Besides, the activity change, negative = inhibition in assay [11] (at 25.7 µM (top of the series)) is -3.71% (inactive). The max response in [11] (setting [22]) was -3.28%; in [11] (setting [23]) it was -8.62%.
In the case of `CC(N)=NCCCC[C@H](N)C(=O)O`, the activity change, negative = inhibition in assay [15] is -1.14% (inactive); in assay [16], -3.86% (inactive); in assay [11] (at 57.5 µM (top of the series)) it was -4.89% (inactive). Also, the activity, negative = inhibition in [1] (at 38 µM (top of the series)) was -14% (inactive). For the same compound, the Potency in assay [2] and in assay [3] was > 46 µM (inactive) each time. The Potency entry in assay [4], in [5], in [17], in assay [7], in assay [8] and in assay [18] was “inactive” in each case. Also, the Potency result in [19], in assay [20], in assay [12], in assay [13] and in assay [14] was “inactive” each time. Moreover, the compound was classed as inactive in [6], in assay [9] and in [10]. The values for the max response in [11] (setting [22]) and in [11] (setting [23]) were -8.18% and -10.8%, respectively.
In the case of `CCCCCCCCCCCCC/C=C\[C@@H](O)[C@H](CO)NC(C)=O`, the Potency in assay [21] was 20 µM (active); in assay [2] it was > 46 µM (inactive); in [3], > 46 µM (inactive); in assay [17] it was 3.16 µM (active). Also, the Potency result in assay [4], in assay [5], in assay [13] and in [14] was “inactive” in each case. Moreover, the activity change, negative = inhibition in assay [11] (at 57.5 µM (top of the series)) is -6.83% (inactive). Besides, the max response in assay [11] (setting [22]) is 9.95%; in assay [11] (setting [23]) it was -0.444%.
